Most compounds without a hit are left out; they make up all but 19% or so of the library.
IL-1B inflam inh: inflammasome signaling inhibition, IL-1 beta readout; activity change, % at 57.5 µM; THP-1 LPS/ATP IL-1B secretion, AlphaLISA, 16 h; hits give low values; hit rate 4.7% among 360,000; in the data active means activity change below about -50%; inconclusive means mostly about -30% to -49%
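THP-1 cells pretreated 1 hr with compounds (up to 57.5 uM final), then stimulated with LPS (250 ng/mL final) plus ATP (1.25 mM final); secreted IL-1B measured by AlphaLISA after 16 hr, decreased signal indicating inhibition.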
TDP1 cell CPT: growth inhibition of DT40 Tdp1-/-;hTDP1 cells with camptothecin (screen for TDP1 inhibitors); chicken DT40 Tdp1-/-;hTDP1 cells + 20 nM CPT, ATP luminescence, 48 h; hit rate 12% among 420,000; Potency, µM (series often up to 46.2 µM), for inactives: top-dose activity change, negative = growth inhibition, actives largely listed as inhibitors; further: potency means the concentration at half of the fitted maximal effect; nearly all actives have a fitted effect of over 55% in size
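Cell growth measured by CellTiter-Glo luminescence after a minimum 48 h, 37 C compound exposure with 20 nM CPT in Tdp1-knockout DT40 cells stably expressing hTDP1, seeded 400/well; qHTS titration format.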
DT40 TDP1 no CPT: qHTS for Inhibitors of human tyrosyl-DNA phosphodiesterase 1 (TDP1): qHTS in cells in absence of CPT. DT40 Tdp1-/- hTDP1 cells, no CPT, ATP luminescence, 48 h. Potency, µM (doses to about 46.2 µM), without a hit: top-dose activity change, negative = growth inhibition, most hits filed as inhibitors. hit rate 15% among 420,000. AID 686978, 2013; further: potency means the concentration at half of the fitted maximal effect; nearly all actives have a fitted effect of over 55% in size
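No-CPT arm: Tdp1-/-;hTDP1 DT40 cells (400/well) plus compounds, incubated ≥48 hr at 37 °C. Readout CellTiter-Glo luminescence.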
HT1080 IDH1KD tx: HT-1080 IDH1 knockdown cell toxicity (counter line); HT-1080 IDH1 knockdown viability, ATP luminescence, 48 h; Potency, µM (doses to about 46.1 µM), without a hit: at the highest dose activity, negative = toxicity, usual class: cytotoxic; hit rate 2% among 360,000;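 further: potency means the concentration at half of the fitted maximal effect; 0% = DMSO wells and -100% = cell-free medium wells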
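Using the IDH1-knockdown HT-1080 line run in the same batch and compound series as the NT line, viability after 48 h at 37 °C was determined by CellTiter-Glo luminescence and expressed as % activity.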
HT1080-NT tox: kills 2HG-producing HT-1080-NT fibrosarcoma cells; Potency, µM (highest dose often 46.1 µM), for inactives: at the highest dose activity, negative = less viability, hits mostly cytotoxic; HT-1080-NT fibrosarcoma viability, CellTiter-Glo ATP luminescence, 48 h; hit rate 1.6% among 360,000; AID 686970;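 further: NT is the 2HG producing partner of a matched IDH1 knockdown line; potency means the concentration at half of the fitted maximal effect; 0% = DMSO-treated cells and -100% = media-only wells without cells; nearly all actives have a fitted effect of over 55% in size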
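Luminescent CellTiter-Glo readout after 48 hours of compound exposure at 37 degrees C defined viability of HT-1080-NT cells. Activity was normalized to DMSO wells and cell-free media wells; concentration-response curves were fitted and assigned curve classes.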
Starred values were filed as active, the others as inactive; ? = inconclusive; . = no result shown; [ ] = another dose, or the depositor's remark. Unless noted, the call rests on the fitted dose curve; in most records, active means well fitted curve in the direction sought with a large enough effect; inconclusive means small, poorly fitted or top-dose-only effect, or another doubt; inactive means no such curve, though single readings can be large; an effect the other way counts as inactive or inconclusive. Unless noted, on the % scale 0 is the no-effect control and ±100 the full control effect.

SMILES | IL-1B inflam inh | TDP1 cell CPT | DT40 TDP1 no CPT | HT1080 IDH1KD tx | HT1080-NT tox
CC(c1ccco1)N(C(=O)C12CC3CC(CC(C3)C1)C2)c1ccccn1 (configuration not stated) | 2 | 21µM* | ? | 17% | 26%
CCOC(=O)c1c(C)[nH]c2ccc3c(c12)CN1CCc2cc(OC)ccc2[C@@H]1O3 | . | 8.4µM* | 7.5µM* | . | .
COc1cc(OC)c2c(-c3cccc(-c4ccc(F)c(Cl)c4)c3)cc(=O)oc2c1 | 67 | ? | 23µM* | 16µM* | ?
Cc1c(Cl)cccc1-c1ccc(CNCCSc2nnnn2-c2ccccc2)o1 | . | -5% | 0% | . | .
CCOc1ccc2c(ccc(/C=C/c3cc(C)c4cccnc4c3O)[n+]2C)c1 | ? | 2.6µM* | 5.2µM* | 23µM* | ?
CCOC(=O)Cn1c(=NC(=O)c2ccc([N+](=O)[O-])s2)sc2ccccc21 | 0 | ? | ? | 1% | -4%
CCc1nnc(NC(=O)c2nc(S(=O)(=O)Cc3ccccc3)ncc2Cl)s1 | -100* | 18µM* | 18µM* | 7.3µM* | 12µM*
CC(=O)Nc1ccc(S(=O)(=O)NCc2cccnc2)cc1 | 24 | 3.3µM* | ? | 28% | 22%
COc1cccc(NC(=S)/C(=C(\[O-])c2cc(C)n(-c3ccccc3F)c2C)[n+]2ccc(N(C)C)cc2)c1 | -17 | 21µM* | 12µM* | -24% | -13%
C(COC1CC2CC1C1C2CC2OC21)OC1CC2CC1C1C2CC2OC21 (configuration not stated) | 7 | ? | -22% | -7% | -7%
COc1cccc(-c2c(C(=O)N/N=C(\C)c3cccs3)nnn2-c2nonc2N)c1 | 1 | 16µM* | ? | 2% | 13%
O=C1COc2ccc(C(=O)COc3ccc([N+](=O)[O-])cc3)cc2N1 | 28 | 6% | 16% | -1% | 4%
CCc1nc(SCc2ccc(C(=O)OC)o2)c2c(=O)n(C)c(=O)n(C)c2n1 | 22 | 15µM* | 9.2µM* | 6% | -7%
O=C(NNC(=S)NC(=O)c1cccnc1)c1ccc(F)cc1 | -3 | -26% | ? | -12% | -8%
NC(N)=NNC(=O)c1ccccc1Cl | 1 | -11% | 2% | 5% | 6%
CCCCn1nc(NC(=O)CCC)c2cc3cc(OC)ccc3nc21 | 32 | -24% | ? | -14% | -14%
COc1cc(C)ccc1OCc1cc(C(=O)NC(c2ccccn2)C(F)(F)F)no1 (configuration not stated) | -26 | 0.65µM* | ? | -9% | 0%
O=C1C=CC(=Nc2ccc3c(c2)Cc2cc(F)ccc2-3)O1 | -12 | 5.2µM* | 7.3µM* | 2% | -5%
O=C(Nc1nnc(-c2ccc(Cl)s2)o1)C1CCCCC1 | -13 | 15µM* | ? | -7% | -8%
CC(/C=N/NC(=O)c1cccs1)=C\c1ccccc1 | 0 | -6% | 8.2µM* | -12% | -8%
CCCCOc1ccc(-c2nnn(CC(=O)NCc3ccco3)n2)cc1 | 30 | 4.6µM* | 4.6µM* | 7.9µM* | 7.1µM*
Cn1nc(-c2ccc(Cl)cc2)c2cc(C(=O)NCCCN3CCCC3)sc21 | -89* | ? | 23µM* | ? | ?
CC(C)NC(=O)CC1C(=O)N(Cc2ccccc2)C(C)c2nc3ccccc3n21 (configuration not stated) | 4 | -8% | -16% | 6% | -1%
COc1cc(=O)n(C)c2ccccc12 | -1 | 5% | -2% | 14% | -3%
CCOc1cccc2sc(NC(=O)c3ccc(S(=O)(=O)N4CCCc5ccccc54)cc3)nc12 | . | -17% | -29% | . | .
SMILES | IL-1B inflam inh | TDP1 cell CPT | DT40 TDP1 no CPT | HT1080 IDH1KD tx | HT1080-NT tox
CCCCCCNC(=O)C(C#N)c1nc2ccccc2nc1N1CCOCC1 (configuration not stated) | -3 | ? | -16% | 1% | 1%
Cc1cc(=O)c(C(=O)OC(C)C(=O)NC(N)=O)nn1-c1ccc(Cl)cc1 (configuration not stated) | 19 | 4% | 4% | 4% | 21%
C[C@H](c1ccccc1)N1C[C@H](COCc2ccccc2)Oc2cc(N3CC[C@H](N(C)C)C3)ccc2S1(=O)=O | -22 | ? | ? | 15µM* | 23µM*
CCc1ccc(NC(=O)CSc2nccn2-c2ccc(F)cc2)cc1 | . | ? | -18% | . | .
CN(C)C(CNC(=O)c1cc(S(=O)(=O)N(C)c2ccccc2)ccc1Cl)c1cccs1 (configuration not stated) | -2 | 5.8µM* | 6.5µM* | -5% | -8%
CC1(c2nnc(Cc3ccccc3)o2)CC(c2cccc(F)c2)=NO1 (configuration not stated) | 19 | 0% | -3% | 6% | -11%
COc1ccc(CNC(=O)Cc2csc3nc(-c4ccc(C)cc4)cn23)cc1 | . | -24% | -22% | . | .
O=C(Nc1ccccc1)C1Cc2ccccc2CN1C(=O)c1ccco1 (configuration not stated) | -18 | 1% | -4% | 3% | 4%
COC(=O)c1cc(-c2ccc(Cl)cc2)c2c(=O)[nH]c(=O)n(C)c2n1 | . | 4% | -14% | . | .
Cc1cnc(C(=O)OCc2ccc(Br)cc2)cn1 | -3 | -4% | -18% | 18% | -25%
CCc1nc2c(OCc3ccc(F)c(F)c3)cccn2c1N(C)C(=O)C1CC1 | 10 | 21µM* | ? | -2% | 10%
CN(C(=O)COC(=O)c1c2c(nc3ccccc13)/C(=C/c1cccc([N+](=O)[O-])c1)CCC2)C1CCS(=O)(=O)C1 (configuration not stated) | 0 | 3.3µM* | 5.2µM* | 5.8µM* | ?
COc1ccc(-c2c(C#Cc3ccsc3)c3cc(-c4ccc5c(c4)OCCO5)ccc3n2C)cc1 | 6 | -23% | -7% | -1% | 0%
CCOCCCNC(=O)c1ccc2c(c1)N=C(CC)c1cc(Br)ccc1S2 | -11 | 0.037µM* | 0.033µM* | 0.092µM* | ?
Cc1ccc(-c2cccc(C3CC=CC4C3C(=O)N(Cc3ccccc3)C4c3cc(C)ccc3F)c2)cc1 (configuration not stated) | 33 | 16µM* | 15µM* | -1% | -20%
O=S(=O)(Cc1cc(N2CCOCC2)nc(-c2ccccn2)n1)c1ccccc1 | -12 | 10µM* | 18µM* | -2% | -8%
CCCOc1cccc(NC(=O)c2c(-c3ccccc3Cl)noc2C)c1 | . | 9.2µM* | 8.2µM* | . | .

From PubChem BioAssay
